Here are results for five compounds from PubChem BioAssay (NCATS).

Results filed as inconclusive are left out. Calls of active or inactive are those of the source. Unless noted, calls come from the whole dose curve; as a rule, active = well fitted curve in the direction sought with a large enough effect; inconclusive = small, poorly fitted or top-dose-only effect, or another doubt; inactive = no such curve, though single readings can be large; an effect the other way counts as inactive or inconclusive.

A short description of assay [1]: NCATS anti-infectives library activity on the primary C. elegans qHTS viability assay (AID 1745855; calls by dose curve). The settings on record: C. elegans worm area imaging, day 7; series mostly up to 41.8 µM. The essentials:
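Viability read-out is GFP fluorescence of PE254-GFP-FLuc C. elegans, measured by laser cytometry (488 nm) at day 0, 3 and 7. Ten L1 worms per well were incubated 7 days at 21 °C with compounds and bacterial capsules in S medium.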
In general terms: qHTS replaces the single test concentration by a dilution series.

The target of assay [2] is Phospholipid hydroperoxide glutathione peroxidase GPX4 (Homo sapiens) (UniProt P36969). Put plainly: Primary qHTS Assay for Inhibitors of Recombinant Selenoprotein Glutathione Peroxidase 4 (GPX4) (AID 1845192). Note: % is set by controls: 0 for no effect and ±100 for the full control effect; nearly all actives have a fitted effect of over 65% in size. The note with it: recombinant GPX4, GR-coupled NADPH fluorescence, 15 min; series mostly up to 50 µM. The gist of the method: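 NADPH consumption, followed by fluorescence at 340/450 nm between 0 and 15 min, reports GPX4 activity via coupled glutathione reductase (100 nM). Enzyme 200 nM was pre-exposed to compound 30 min; 0.5 mM cumene hydroperoxide and 1 mM GSH served as substrates.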

Assay [3] has as its target Lysosomal acid glucosylceramidase (Homo sapiens) (UniProt P04062). Nature of the assay: Glucocerebrosidase-p2 (AID 348; in the data active = potency below about 10 µM; note: potency is the fitted concentration of half-maximal effect). The note with it: purified GBA, blue fluorogenic substrate, 40 min. The gist of the method: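 Compounds titrated from 0.6 nM upwards against 0.2 nM enzyme in pH 5.9 citric acid/KH2PO4, taurocholate, tween-20; blue fluorogenic substrate 80 uM, 40 min room temperature, stopped and read Ex 365/Em 440 for AC50.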

Assay [4] is described as follows: AP1 Signaling Pathway (AID 357; active = well fitted curve in either direction with a large enough effect, not every such curve was filed as active; note: % is set by controls: 0 for no effect and ±100 for the full control effect). The note with it: ME-180 AP-1-bla reporter, EGF-induced, beta-lactamase ratio, 5 h; at 7.69 µM (top of the series) unless noted. The gist of the method: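 AP-1-bla ME-180 cells with beta-lactamase reporter under AP-1 response element, stimulated with EC50 EGF; compounds titrated, 5 hours at 37 degrees Celsius. CCF4 read at 460/530 nm ratio; positive and negative modulators judged by AC50.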

The target in assay [5] is Cytochrome P450 1A2 (Homo sapiens) (UniProt P05177). Put plainly: p450-cyp1a2 (AID 410; calls by dose curve;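 note: -100% = full effect of reference inhibitor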). The note with it: recombinant CYP1A2, luciferin-ME demethylation, luminescence; series mostly up to 57 µM. The essentials: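 Luminescent readout of luciferin formed from Luciferin-ME by human CYP1A2; data normalized against complete inhibition by 57 uM furafylline. Enzyme 20nM, substrate 100uM at Km, 100mM KPO4 buffer, 60 min reaction at room temperature.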

Assay [6] can be described thus: Stat Signaling Pathway (AID 446; active = well fitted curve in either direction with a large enough effect, not every such curve was filed as active;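 note: ME-180 cervical cancer cells given 40 pM IL-6 alongside compound; SIE-controlled beta-lactamase reporter measured as 460/530 nm FRET emission ratio; % is set by controls: 0 for no effect and ±100 for the full control effect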). The settings on record: ME-180 SIE beta-lactamase reporter, IL-6 stimulated, 5 h; at 7.69 µM (top of the series) unless noted. The gist of the method:
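Screening format detects activators and inhibitors alike: ME-180 SIE-bla cells stimulated at 40 pM IL-6 for 5 hrs with compound, then dual-emission beta-lactamase read at 405 nm excitation.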

The target of assay [7] is Glucocorticoid receptor (Homo sapiens) (UniProt P04150). Put plainly: GR-GFP Redistribution (AID 450;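 active = compounds whose dose series gives a full or clear partial fitted curve of increased nuclear translocation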; note: potency is the fitted concentration of half-maximal effect). The settings on record: U2OS GR-GFP nuclear translocation, laser cytometry, 2 h.
The target is the same in assay [8]. Put plainly: GR-EFC Redistribution (AID 451; calls by dose curve; note: potency is the fitted concentration of half-maximal effect). The note with it: CHO-K1 GR-EFC translocation, beta-gal luminescence, 2 h. The essentials: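 Translocation of GR-ED fusion to nuclear EA restores b-gal, read by luminescence after 1 h room-temperature detection. Engineered CHO-K1 biosensor cells, 1,000/well, exposed 2 h at 37 C to titrations up to 46 uM final.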
Assay [9] addresses Mitogen-activated protein kinase 10 (Mus musculus) (UniProt Q61831). Nature of the assay: JNK3 AlphaScreen Assay (AID 530; active = well fitted curve in either direction with a large enough effect, not every such curve was filed as active;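 note: kinase came from lysate of stimulated human HepG2 cells; signal reports phosphorylation of biotinylated GST-cJun 1-79 at Ser73 with 10 µM ATP; % is set by controls: 0 for no effect and ±100 for the full control effect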). The settings on record: JNK3 lysate, c-Jun phosphorylation; series mostly up to 57.1 µM. The gist of the method: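 Compound titrations were preincubated 15 minutes at room temperature with substrate, antibody and pre-activated JNK3-containing HepG2 lysate. Reactions were started with 10 uM ATP and stopped with EDTA-containing bead buffer for AlphaScreen detection.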
On the technique in general: Bead proximity is the source of the signal in Alpha formats.

Assay [10] has as its target Cytochrome P450 2C9 (Homo sapiens) (UniProt P11712). Nature of the assay: qHTS Assay for Inhibitors and Substrates of Cytochrome P450 2C9 (AID 883). Note: potency is the fitted concentration of half-maximal effect; nearly all actives have a fitted effect of over 60% in size. The note with it: recombinant CYP2C9, luciferin-H luminescence, 60 min; series mostly up to 57.1 µM. The gist of the method: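 Turnover of Luciferin-H (100uM, KM) by 10nM human CYP2C9 was measured over 60 min at 37C with NADPH regeneration; inhibitors and some substrates reduce luminescence. Data normalized to sulphaphenazole 57uM.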

Assay [11] addresses Cytochrome P450 2C19 (Homo sapiens) (UniProt P33261). Put plainly: qHTS Assay for Inhibitors and Substrates of Cytochrome P450 2C19 (AID 899). Note: potency is the fitted concentration of half-maximal effect; nearly all actives have a fitted effect of over 60% in size. The settings on record: recombinant CYP2C19, luciferin-H EGE luminescence; series mostly up to 57.1 µM. The gist of the method: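 Reactions contain 5nM enzyme, 10uM Luciferin-H EGE (KM) and 50mM KPO4; compound preincubates 10 min at 37C, NADPH regeneration starts turnover for 60 min. Luminescence after detection reagent gives activity.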

Assay [12] can be described thus: Cell Viability qHTS for small molecule stabilizers of the endoplasmic reticulum resident proteome (AID 1508629).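 Note: potency is the fitted concentration of half-maximal effect; compound exposure about 46 h in total before the viability read.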 The settings on record: cell viability counter-screen, 100 nM thapsigargin for final 4 h.
Assay [13] addresses Rap guanine nucleotide exchange factor 3 (Homo sapiens) (UniProt O95398). Nature of the assay: Confirmatory qHTS for agonist of cAMP-regulated guanine nucleotide exchange factor 3 (EPAC1) (AID 1645881).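 Note: EPAC1 catalysed release of BODIPY-GDP from Rap1B seen as fluorescence loss; nearly all actives have a fitted effect of over 75% in size.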 The note with it: EPAC1 Rap1B BODIPY-GDP exchange fluorescence, 100% = cAMP control response; series mostly up to 154 µM.
Assay [14] deals with Rap guanine nucleotide exchange factor 4 (Homo sapiens) (UniProt Q8WZA2). Put plainly: Confirmatory qHTS for agonist of cAMP-regulated guanine nucleotide exchange factor 4 (EPAC2) (AID 1645884).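 Note: nucleotide exchange releases bodipy-GDP from Rap1 and this lowers its fluorescence; % is set by controls: 0 for no effect and ±100 for the full control effect; nearly all actives have a fitted effect of over 65% in size.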 The settings on record: EPAC2 GEF activity, Rap1B-BODIPY-GDP fluorescence, percent relative to cAMP agonist control; series mostly up to 154 µM.
Assay [15] has the same target. Put plainly: Confirmatory qHTS for antagonist of cAMP-regulated guanine nucleotide exchange factor 4 (EPAC2) (AID 1645885). Note: % is set by controls: 0 for no effect and ±100 for the full control effect; nearly all actives have a fitted effect of over 25% in size. The settings on record: EPAC2 Rap1B-BODIPY-GDP exchange fluorescence, biochemical; series mostly up to 114 µM.
Assay [16] in a line: Primary qHTS for inhibitors of nuclear receptor binding SET domain protein 2 (NSD2) in an isogenic RCH-ACV NSD2 p.E1099K mutant (9B) (AID 1645876). Note: potency is the fitted concentration of half-maximal effect; nearly all actives have a fitted effect of over 70% in size. The settings on record: RCH-ACV (leukaemia line) NSD2 E1099K (9B) viability, CellTiter-Glo, 72 h; series mostly up to 44.9 µM.
In assay [17] the target is Catechol O-methyltransferase (Homo sapiens) (UniProt P21964). Put plainly: Confirmatory Screen for Target Class Profiling of Small Molecule Inhibitors of Methyltransferases (AID 1745852; calls by dose curve; note: potency is the fitted concentration of half-maximal effect; for activity change, negative = inhibition: % is set by controls: 0 for no effect and ±100 for the full control effect). The note with it: MTase-Glo luminescence, SAH detection, recombinant enzyme; measured here: COMT max response; stronger effect = lower value.
Assay [18] addresses Guanidinoacetate N-methyltransferase (Homo sapiens) (UniProt Q14353). The assay is described as above. The note with it: MTase-Glo luminescence, SAH detection, recombinant enzyme; activity change, negative = inhibition: at 57.3 µM (top of the series).
Assay [19] deals with Nicotinamide N-methyltransferase (Homo sapiens) (UniProt P40261). Described as above. The settings on record: MTase-Glo luminescence, SAH detection, recombinant enzyme; measured here: NNMT max response; stronger effect = lower value.
Assay [20] concerns the target Phenylethanolamine N-methyltransferase (Homo sapiens) (UniProt P11086). The assay is described as above. The settings on record: MTase-Glo luminescence, SAH detection, recombinant enzyme; measured here: PNMT max response; stronger effect = lower value.

Sequence of Rap guanine nucleotide exchange factor 4 (Homo sapiens) (Q8WZA2 whole entry, looked up): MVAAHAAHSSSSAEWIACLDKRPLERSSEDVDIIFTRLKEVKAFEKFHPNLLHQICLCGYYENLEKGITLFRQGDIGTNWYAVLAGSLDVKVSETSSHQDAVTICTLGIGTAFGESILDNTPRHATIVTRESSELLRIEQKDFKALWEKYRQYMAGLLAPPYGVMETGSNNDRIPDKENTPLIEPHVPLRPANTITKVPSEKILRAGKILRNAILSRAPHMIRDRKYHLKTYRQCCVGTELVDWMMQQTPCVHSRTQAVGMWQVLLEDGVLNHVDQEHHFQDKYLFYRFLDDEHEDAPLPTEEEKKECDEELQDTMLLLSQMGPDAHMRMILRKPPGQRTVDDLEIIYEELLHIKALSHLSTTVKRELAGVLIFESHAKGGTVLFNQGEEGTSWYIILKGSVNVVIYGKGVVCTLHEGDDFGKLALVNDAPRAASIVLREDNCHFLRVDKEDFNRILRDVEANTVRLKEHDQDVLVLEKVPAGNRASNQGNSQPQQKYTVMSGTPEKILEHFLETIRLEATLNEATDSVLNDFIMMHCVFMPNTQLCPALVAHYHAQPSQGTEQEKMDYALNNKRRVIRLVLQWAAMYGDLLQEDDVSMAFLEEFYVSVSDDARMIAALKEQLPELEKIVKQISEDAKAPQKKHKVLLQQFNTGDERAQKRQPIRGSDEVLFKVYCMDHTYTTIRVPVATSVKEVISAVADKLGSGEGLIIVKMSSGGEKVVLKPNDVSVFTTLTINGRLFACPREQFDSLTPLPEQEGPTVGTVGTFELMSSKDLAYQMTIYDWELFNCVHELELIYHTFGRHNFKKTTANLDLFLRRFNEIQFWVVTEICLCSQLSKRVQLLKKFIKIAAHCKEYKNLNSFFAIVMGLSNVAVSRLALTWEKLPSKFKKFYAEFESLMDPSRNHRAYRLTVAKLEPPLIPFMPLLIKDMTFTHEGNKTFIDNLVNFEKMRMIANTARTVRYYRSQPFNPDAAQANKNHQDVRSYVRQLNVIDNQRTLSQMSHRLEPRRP
Sequence of Phenylethanolamine N-methyltransferase (Homo sapiens) (P11086 whole entry, looked up): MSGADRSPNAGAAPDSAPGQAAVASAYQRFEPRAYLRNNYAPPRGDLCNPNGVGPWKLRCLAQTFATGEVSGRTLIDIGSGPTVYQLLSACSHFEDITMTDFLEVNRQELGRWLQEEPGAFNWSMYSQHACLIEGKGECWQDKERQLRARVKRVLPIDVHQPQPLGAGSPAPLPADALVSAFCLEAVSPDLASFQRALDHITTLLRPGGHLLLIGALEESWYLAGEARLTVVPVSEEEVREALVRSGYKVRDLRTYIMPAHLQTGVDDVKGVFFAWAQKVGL
Sequence of Nicotinamide N-methyltransferase (Homo sapiens) (P40261 whole entry, looked up): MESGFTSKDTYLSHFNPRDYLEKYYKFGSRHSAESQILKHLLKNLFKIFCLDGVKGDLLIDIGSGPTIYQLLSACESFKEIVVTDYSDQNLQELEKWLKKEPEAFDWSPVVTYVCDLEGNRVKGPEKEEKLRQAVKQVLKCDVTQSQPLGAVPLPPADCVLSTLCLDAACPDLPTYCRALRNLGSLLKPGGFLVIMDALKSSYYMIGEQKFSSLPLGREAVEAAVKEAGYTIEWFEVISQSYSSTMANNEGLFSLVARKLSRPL
Sequence of Catechol O-methyltransferase (Homo sapiens) (P21964 whole entry, looked up): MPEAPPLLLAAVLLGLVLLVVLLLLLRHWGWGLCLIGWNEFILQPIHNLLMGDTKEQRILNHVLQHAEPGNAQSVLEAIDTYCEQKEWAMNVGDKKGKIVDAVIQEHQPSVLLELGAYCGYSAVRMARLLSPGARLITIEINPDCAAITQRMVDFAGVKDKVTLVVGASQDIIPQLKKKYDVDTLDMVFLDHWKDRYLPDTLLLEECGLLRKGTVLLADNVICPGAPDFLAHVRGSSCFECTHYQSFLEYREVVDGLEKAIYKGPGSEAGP
Sequence of Glucocorticoid receptor (Homo sapiens) (P04150 whole entry, looked up, the tested form may be a part): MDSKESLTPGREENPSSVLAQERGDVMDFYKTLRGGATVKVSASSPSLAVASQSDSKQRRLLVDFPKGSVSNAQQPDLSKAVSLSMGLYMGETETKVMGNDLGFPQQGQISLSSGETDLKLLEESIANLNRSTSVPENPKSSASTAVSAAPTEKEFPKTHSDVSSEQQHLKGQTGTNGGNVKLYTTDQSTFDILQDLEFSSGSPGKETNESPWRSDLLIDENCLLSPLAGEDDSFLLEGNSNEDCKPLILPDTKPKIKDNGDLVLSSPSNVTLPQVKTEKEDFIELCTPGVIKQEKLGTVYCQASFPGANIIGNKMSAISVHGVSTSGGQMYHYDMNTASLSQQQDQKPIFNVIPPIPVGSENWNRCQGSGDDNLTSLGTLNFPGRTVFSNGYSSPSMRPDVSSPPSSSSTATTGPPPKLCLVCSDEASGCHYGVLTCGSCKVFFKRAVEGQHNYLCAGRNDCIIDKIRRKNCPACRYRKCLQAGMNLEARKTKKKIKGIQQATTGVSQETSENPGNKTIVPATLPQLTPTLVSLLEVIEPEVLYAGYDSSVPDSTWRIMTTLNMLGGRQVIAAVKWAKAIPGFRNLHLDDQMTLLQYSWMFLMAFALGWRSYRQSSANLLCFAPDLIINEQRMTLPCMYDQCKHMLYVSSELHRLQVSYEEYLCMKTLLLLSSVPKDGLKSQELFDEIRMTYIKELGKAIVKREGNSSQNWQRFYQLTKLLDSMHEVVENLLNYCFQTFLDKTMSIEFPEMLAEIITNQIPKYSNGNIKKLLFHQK
Sequence of Lysosomal acid glucosylceramidase (Homo sapiens) (P04062 whole entry, looked up): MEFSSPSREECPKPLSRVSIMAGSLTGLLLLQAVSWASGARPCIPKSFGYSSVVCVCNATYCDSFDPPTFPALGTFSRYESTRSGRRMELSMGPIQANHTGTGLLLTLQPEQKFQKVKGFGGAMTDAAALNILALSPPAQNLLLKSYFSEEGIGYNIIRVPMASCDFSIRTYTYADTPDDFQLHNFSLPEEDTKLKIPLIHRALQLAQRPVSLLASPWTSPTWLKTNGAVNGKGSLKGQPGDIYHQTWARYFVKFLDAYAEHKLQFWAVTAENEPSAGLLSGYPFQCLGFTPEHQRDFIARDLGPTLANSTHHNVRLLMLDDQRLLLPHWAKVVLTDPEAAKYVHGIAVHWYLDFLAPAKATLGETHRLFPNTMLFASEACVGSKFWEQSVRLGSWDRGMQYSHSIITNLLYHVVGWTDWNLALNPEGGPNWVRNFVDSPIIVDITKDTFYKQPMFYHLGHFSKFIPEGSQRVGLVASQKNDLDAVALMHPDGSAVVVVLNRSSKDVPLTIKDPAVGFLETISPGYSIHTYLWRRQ
Sequence of Cytochrome P450 2C9 (Homo sapiens) (P11712 whole entry, looked up): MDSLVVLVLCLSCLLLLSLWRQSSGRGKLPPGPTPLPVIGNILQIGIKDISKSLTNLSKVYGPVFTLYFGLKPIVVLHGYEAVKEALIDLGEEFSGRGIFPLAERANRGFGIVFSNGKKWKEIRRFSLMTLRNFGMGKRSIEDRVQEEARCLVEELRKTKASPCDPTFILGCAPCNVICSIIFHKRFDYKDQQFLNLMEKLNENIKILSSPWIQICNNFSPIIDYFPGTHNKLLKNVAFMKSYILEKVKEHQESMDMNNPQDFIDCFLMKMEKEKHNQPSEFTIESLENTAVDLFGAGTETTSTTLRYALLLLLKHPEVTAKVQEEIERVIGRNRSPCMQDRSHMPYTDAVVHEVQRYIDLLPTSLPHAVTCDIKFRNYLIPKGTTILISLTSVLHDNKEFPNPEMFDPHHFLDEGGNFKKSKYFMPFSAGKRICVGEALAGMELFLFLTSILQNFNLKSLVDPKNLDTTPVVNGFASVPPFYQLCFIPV
Sequence of Cytochrome P450 1A2 (Homo sapiens) (P05177 whole entry, looked up): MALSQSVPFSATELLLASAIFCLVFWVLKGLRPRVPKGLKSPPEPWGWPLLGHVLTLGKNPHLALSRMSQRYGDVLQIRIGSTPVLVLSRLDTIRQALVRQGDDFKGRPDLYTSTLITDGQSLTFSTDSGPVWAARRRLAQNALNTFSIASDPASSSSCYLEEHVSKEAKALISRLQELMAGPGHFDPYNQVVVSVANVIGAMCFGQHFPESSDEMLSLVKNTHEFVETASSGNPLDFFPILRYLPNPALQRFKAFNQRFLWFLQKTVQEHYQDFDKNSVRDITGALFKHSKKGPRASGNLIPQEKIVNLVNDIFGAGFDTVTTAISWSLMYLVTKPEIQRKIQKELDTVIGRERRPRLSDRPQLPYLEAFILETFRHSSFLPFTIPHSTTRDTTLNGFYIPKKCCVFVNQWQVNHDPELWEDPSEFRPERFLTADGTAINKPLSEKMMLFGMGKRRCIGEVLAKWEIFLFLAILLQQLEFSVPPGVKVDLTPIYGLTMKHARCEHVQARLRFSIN
Sequence of Phospholipid hydroperoxide glutathione peroxidase GPX4 (Homo sapiens) (P36969 whole entry, looked up): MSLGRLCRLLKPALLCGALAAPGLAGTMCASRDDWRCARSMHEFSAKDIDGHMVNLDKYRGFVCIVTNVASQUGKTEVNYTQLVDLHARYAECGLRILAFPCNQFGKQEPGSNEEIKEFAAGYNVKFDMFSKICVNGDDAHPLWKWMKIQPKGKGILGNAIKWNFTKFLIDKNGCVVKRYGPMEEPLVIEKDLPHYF
Sequence of Cytochrome P450 2C19 (Homo sapiens) (P33261 whole entry, looked up): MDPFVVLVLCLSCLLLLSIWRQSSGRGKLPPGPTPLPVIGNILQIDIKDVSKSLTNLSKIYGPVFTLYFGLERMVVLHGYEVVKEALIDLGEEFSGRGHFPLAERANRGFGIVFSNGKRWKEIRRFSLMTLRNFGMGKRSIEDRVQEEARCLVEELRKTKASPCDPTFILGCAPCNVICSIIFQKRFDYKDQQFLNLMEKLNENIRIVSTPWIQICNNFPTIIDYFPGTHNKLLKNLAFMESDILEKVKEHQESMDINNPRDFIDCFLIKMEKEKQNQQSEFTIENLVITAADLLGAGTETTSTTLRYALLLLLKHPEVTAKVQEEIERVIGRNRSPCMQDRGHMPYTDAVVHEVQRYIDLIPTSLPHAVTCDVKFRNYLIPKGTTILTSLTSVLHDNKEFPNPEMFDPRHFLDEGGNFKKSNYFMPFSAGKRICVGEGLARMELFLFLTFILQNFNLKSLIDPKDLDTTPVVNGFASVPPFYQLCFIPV

As to `CN(C)c1cc(NC(=O)CNC(C)(C)C)c(O)c2c1C[C@H]1C[C@H]3[C@H](N(C)C)C(=O)C(C(N)=O)=C(O)[C@]3(O)C(=O)C1=C2O`, the Potency result in assay [1] and in assay [2] was “inactive” throughout.
Regarding `CC(C)=CCc1c2c(c3occ(-c4ccc(O)c(O)c4)c(=O)c3c1O)C=CC(C)(C)O2`, the Potency in [3] is > 11.4 µM (inactive); in assay [7], > 46 µM (inactive); in assay [8], > 9.22 µM (inactive); in [10] it was 3.16 µM (active); in assay [11], 2 µM (active); in assay [12], 7.94 µM (active). Besides, the activity change, negative = inhibition is -0.16% (inactive) in [4], -3% [at 2.29 µM] (inactive) in assay [5] and -1.7% [at 11.4 µM] (inactive) in assay [9]. Further, the activity, negative = inhibition in assay [6] is -4.46% (inactive). For the same compound, the outcome in assay [13] and in assay [14] was “inactive” in each case. Further, the Potency result in [15] is “inactive”.
For `O=C(OC[C@H]1O[C@@H](OC(=O)c2cc(O)c(O)c(O)c2)[C@H](OC(=O)c2cc(O)c(O)c(O)c2)[C@@H](OC(=O)c2cc(O)c(O)c(O)c2)[C@@H]1OC(=O)c1cc(O)c(O)c(O)c1)c1cc(O)c(O)c(O)c1`, the Potency result in assay [1] is “inactive”.
With `COc1cc(C(=O)O)ccc1NC(=O)[C@@H]1N[C@@H](CC(C)(C)C)[C@](C#N)(c2ccc(Cl)cc2F)[C@H]1c1cccc(Cl)c1F`, the Potency in [16] is 209 nM (active); in [18], 34.1 µM (active). Moreover, the activity is -3.62% in [17], -47.6% in assay [19] and -14.4% in assay [20].
Take `O=C(/C=C/C#Cc1cccc(NS(=O)(=O)c2ccccc2)c1)NO`: in assay [16], the Potency was 456 nM (active). Besides, the activity was 41.7% in assay [17], -13.8% in [19] and 1.13% in assay [20]. Moreover, in [18], the activity change, negative = inhibition was -11.3%.
